# Results filed as inconclusive are left out. Active and inactive are the calls of the source. How the source made its calls: active means hit-call score of the fitted dose curve at least 0.9, where 1 is the maximum; inconclusive means response in the unintended direction; inactive means score below 0.9.
# Tested on: TPO (gene 7173)
# Assay: CCTE_GLTED_hTPO: CCTE's human Thyroperoxidase (hTPO) Inhibition Assay, Great Lakes Toxicology and Ecology Division (GLTED) Lab
# Protocol: CCTE_GLTED_hTPO is a cell-free, single-readout assay designed to test the inhibitory activity of chemicals toward human thyroperoxidase (TPO) protein. Uninhibited enzyme converts Amplex UltraRed to a fluorescent product. Measurements were taken 0.5 hour after chemical dosing in a 96-well plate. CCTE_GLTED_hTPO is the assay component measured from the CCTE_GLTED_hTPO assay. It is designed to make measurements of enzyme activity, a form of enzyme reporter, as detected with […] by Fluorescence technology.Data from the assay component CCTE_GLTED_hTPO was analyzed at the assay endpoint CCTE_GLTED_hTPO in the positive analysis fitting direction relative to DMSO as the negative control and baseline of activity. Using a type of enzyme reporter (the Amplex UltraRed assay), loss-of-signal activity can be used to understand decreased peroxidase activity in the presence of excess […]. To generalize the intended target to other relatable targets, this assay endpoint is annotated to the 'oxidoreductase' intended target family, where the subfamily is 'peroxidase'.
# […]
Structure (SMILES),AC50,outcome
CN(C(=O)C(F)(F)C(F)(F)C(F)(F)F)[Si](C)(C)C,59.5 µM (active),–
O=C(Cl)C(F)(F)C(F)(F)C(F)(F)C(=O)Cl,150 µM (active),–
O=C(O)C(F)(F)C(F)(F)C(F)(F)C(F)(F)C(F)(F)C(F)(F)C(F)(F)C(F)(F)Cl,278 µM (active),–
FC(F)(F)C(F)(F)C(F)(F)C(F)(F)C(F)(F)C(F)(F)C(F)(F)C(F)(F)CCS,50 µM (active),–
O=C(O)C(F)(OC(F)(F)C(F)(OC(F)(F)C(F)(OC(F)(F)C(F)(F)C(F)(F)F)C(F)(F)F)C(F)(F)F)C(F)(F)F (centres undefined),0.0612 µM (active),–
FC(F)(F)C(F)(F)C(F)(F)C(F)(F)C(F)(F)C(F)(F)CCS,–,inactive
O=C(O)C(F)(OC(F)(F)C(F)(OC(F)(F)C(F)(F)C(F)(F)F)C(F)(F)F)C(F)(F)F (centres undefined),13.1 µM (active),–
O=S(=O)(OCC(F)(F)F)C(F)(F)C(F)(F)C(F)(F)C(F)(F)F,42.2 µM (active),–
O=C(Cl)C(F)(F)C(F)(F)C(F)(F)C(F)(F)C(F)(F)C(F)(F)C(F)(F)C(F)(F)F,–,inactive
O=C(O)C(F)(F)C(F)(F)C(F)(F)C(F)(F)C(F)(F)C(F)(F)C(F)(F)C(F)(F)C(F)(F)C(F)F,–,inactive
O=S(=O)(Cl)C(F)(F)C(F)(F)C(F)(F)C(F)(F)C(F)(F)C(F)(F)C(F)(F)C(F)(F)F,276 µM (active),–
Cn1cc[nH]c1=S,0.127 µM (active),–
FC(F)=C(F)C(F)(F)C(F)(F)C(F)(F)C(F)(F)C(F)(F)C(F)(F)F,30.9 µM (active),–
O=C(Cl)C(F)(F)C(F)(F)C(F)(F)C(F)(F)C(F)(F)C(F)(F)F,48.3 µM (active),–
